C diff growth: C. difficile growth inhibitors, primary screen, HTS. Clostridium difficile clinical isolate growth, OD600, 24 h; stronger effect = lower value. growth activity, negative = inhibition, % at 16 µg/mL (by protocol). 86,000 tested, 0.25% active;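 active means mean growth activity at or below -80% and every replicate also at or below -80%; inconclusive means mean at or below -80% but some replicate above -80%; inactive means mean growth activity above -80%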;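 further: 0% = DMSO wells and -100% = levofloxacin 16 µg/mL wells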
Pf Dd2 inh: P. falciparum Dd2 growth inhibitors, primary screen, SYBR Green fluorescence, single dose replicates; 72 h; stronger effect = lower value; 94,000 tested, 2.3% active; activity change, % at 10 µM; in the data active means activity change below about -80%; inconclusive means no clear call, values can overlap the other calls
T cruzi growth-1: T. cruzi intracellular proliferation inhibitors, primary screen, cell-based, beta-gal Tulahuen parasites, NIH3T3 host, luminescence. inhibition, % at 8.34 µM. T. cruzi beta-gal in NIH3T3, GalScreen luminescence, 90 h. 77,000 tested, 5.9% active. AID 624255, 2012;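 active means mean inhibition above about 93%, with at least 55% of replicates each passing it, limit read from the data, passing the limit was not always enough; inconclusive means only one of those two conditions holds; inactive means neither condition holds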
T cruzi growth-2: T. cruzi intracellular proliferation inhibitors, confirmation, cell-based, NIH3T3 host, beta-gal parasite, luminescence, cherry-pick; shares compounds with T cruzi growth-1; T. cruzi beta-gal in NIH3T3, GalScreen luminescence, 90 h; inhibition, % at 8.35 µM; 5,600 tested, 72% active; AID 651739, 2012;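 active means mean replicate inhibition above about 95% and at least 55% of replicates individually reaching it, limit read from the data; inconclusive means only one of the two criteria is met; inactive means neither criterion is met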
T cruzi growth-3: inhibitors of intracellular T. cruzi replication, confirmation, NIH3T3 host cells, beta-gal parasites, cherry-pick, set 2; T. cruzi beta-gal in NIH3T3, GalScreen luminescence, 90 h; inhibition, % at 2.09 µM; 5,600 tested, 21% active; shares compounds with T cruzi growth-1; AID 651740, 2012;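 active means mean inhibition above about 95%, with at least 55% of replicates also reaching it, limit read from the data; inconclusive means meets just one of the two conditions; inactive means meets neither condition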;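 further: plate controls were neutral control median for no effect and positive control median for full effect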
NIH3T3 tox: cytotoxicity in mouse NIH/3T3 fibroblasts, confirmation, cytotoxicity control for T. cruzi proliferation inhibitor project, cell-based, cherry-pick, single point; NIH/3T3 viability, CellTiter-Glo ATP luminescence, 90 h; shares compounds with T cruzi growth-1; 5,600 tested, 14% active; cytotoxicity (signal decrease), % at 8.35 µM; AID 651742, 2012;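 active means mean signal decrease across replicates above about 35% based on untreated-well scatter, with enough replicates individually passing, limit read from the data; inconclusive means no rule stated though some were filed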;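 further: 0% = median of neutral control wells and 100% = median of positive control wells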
NIH3T3 tox 2: NIH/3T3 fibroblast cytotoxicity, confirmation, cytotoxicity control, cell-based, cherry-pick, single point, set 2 | shares compounds with T cruzi growth-1 | NIH/3T3 viability, CellTiter-Glo ATP luminescence, 90 h | inhibition, % at 24.9 µM | 5,600 tested, 56% active | AID 651744, 2012;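 active means mean loss of cell viability signal at or above a set limit, and enough replicates individually reaching it; inconclusive means meets only the mean limit or only the replicate share; inactive means meets neither condition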;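 further: 0% = median of neutral control wells and 100% = median of positive control wells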
Active calls of the source: *. In the library only some 6.7% were active in any assay of this set; here they are far more common.

Screening Cc1cccc(-c2ccc([C@@H]3[C@@H](CO)N4CCCCN(Cc5cncnc5)C[C@@H]34)cc2)c1 returned C diff growth -4, Pf Dd2 inh 13 and T cruzi growth-1 43.
For COc1ccccc1NC(=O)N(C)C[C@@H]1Oc2cc(Br)ccc2S(=O)(=O)N([C@@H](C)CO)C[C@H]1C the results were C diff growth 0 and Pf Dd2 inh -51.
C[C@H](CO)N1C[C@H](C)[C@@H](CN(C)Cc2ccccc2)Oc2c(NC(=O)c3ccc(-c4nccs4)cc3)cccc2C1=O was read as C diff growth 10, Pf Dd2 inh -6 and T cruzi growth-1 69.
For COc1ccccc1-c1ccc2c(c1)O[C@H](CN(C)C(=O)c1ccccc1)[C@H](C)CN([C@H](C)CO)S2(=O)=O the results were C diff growth -2, Pf Dd2 inh -35 and T cruzi growth-1 10.
Cc1ccc(S(=O)(=O)NCC[C@H]2CC[C@@H](NC(=O)Nc3cccc(F)c3)[C@H](CO)O2)cc1 was read as C diff growth 0, Pf Dd2 inh 0 and T cruzi growth-1 -5.
For CNC(=O)C[C@H]1CC[C@@H]2[C@H](COc3ccc(NC(=O)Nc4cccc(Cl)c4)cc3C(=O)N2C)O1 the results were C diff growth -7, Pf Dd2 inh 0 and T cruzi growth-1 27.
CC(C)NC(=O)N1CCCCN2[C@H](CO)[C@H](c3ccc(C#Cc4ccccc4F)cc3)[C@@H]2C1 was read as C diff growth -17, Pf Dd2 inh 6, T cruzi growth-1 96*, T cruzi growth-2 110*, T cruzi growth-3 62, NIH3T3 tox 42* and NIH3T3 tox 2 77*.
For COc1cccc(S(=O)(=O)N2CCCCN3[C@H](C2)[C@@H](c2ccc(-c4cccnc4)cc2)[C@@H]3CO)c1 the results were C diff growth -2, Pf Dd2 inh -65, T cruzi growth-1 114*, T cruzi growth-2 112*, T cruzi growth-3 84, NIH3T3 tox 23 and NIH3T3 tox 2 51*.
`COc1ccc(NC(=O)N(C)C[C@H]2Oc3cc(-c4cccc(C(=O)N(C)C)c4)ccc3S(=O)(=O)N([C@H](C)CO)C[C@H]2C)cc1` gave C diff growth 0 and Pf Dd2 inh 14.
`O=C(N[C@H]1CC[C@@H](CCNC(=O)C2CCOCC2)O[C@H]1CO)c1ccncc1` gave Pf Dd2 inh 7 and T cruzi growth-1 -34.
For CC(C)CC#Cc1cnc2c(c1)C(=O)N([C@@H](C)CO)C[C@H](C)[C@@H](CN(C)Cc1cccc(F)c1)O2 the results were C diff growth 3, Pf Dd2 inh -9, T cruzi growth-1 102*, T cruzi growth-2 108*, T cruzi growth-3 83, NIH3T3 tox 17 and NIH3T3 tox 2 105*.
Screening CC(C)NC(=O)N1CCCCN2[C@H](C1)[C@@H](c1ccc(C#Cc3ccccc3F)cc1)[C@@H]2CO returned C diff growth 4, Pf Dd2 inh -28 and T cruzi growth-1 89.
Screening O=C(Cc1ccccn1)N1CC[C@@H]2[C@H](CO)Nc3ccc(-c4cccc(F)c4)cc3[C@@H]21 returned C diff growth -16, Pf Dd2 inh 3 and T cruzi growth-1 108.
For N#C[C@@H]1[C@H](c2ccc(C#Cc3ccccc3F)cc2)[C@H](CO)N1C(=O)C1CC1 the results were C diff growth 0, Pf Dd2 inh -53, T cruzi growth-1 100*, T cruzi growth-2 102*, T cruzi growth-3 110*, NIH3T3 tox 23 and NIH3T3 tox 2 44*.
COc1ccc(NC(=O)N(C)C[C@@H]2Oc3ccc(NS(=O)(=O)c4ccc(F)cc4)cc3C(=O)N([C@@H](C)CO)C[C@@H]2C)cc1 was read as Pf Dd2 inh 12 and T cruzi growth-1 -112.
Screening COc1ccc(C#Cc2ccc([C@H]3[C@@H](CO)N4CCCCN(C(=O)Nc5cccc(F)c5)C[C@@H]34)cc2)cc1 returned C diff growth -19, Pf Dd2 inh 1, T cruzi growth-1 112*, T cruzi growth-2 101*, T cruzi growth-3 109*, NIH3T3 tox 23 and NIH3T3 tox 2 18.
Screening CO[C@@H]1CN(C)C(=O)c2ccc(NC(=O)Nc3ccccc3F)cc2OC[C@H](C)N(C(C)=O)C[C@@H]1C returned Pf Dd2 inh -11 and T cruzi growth-1 10.
For C[C@@H]1CN([C@H](C)CO)C(=O)c2cc(NC(=O)Cc3ccccc3)ccc2O[C@@H](C)CCCCO[C@@H]1CN(C)C(=O)c1ccccc1 the results were C diff growth 4 and Pf Dd2 inh -6.
O=C(C[C@@H]1CC[C@@H]2[C@H](COC[C@@H](O)CN2Cc2cccc(Cl)c2)O1)NCC1CCCCC1 was read as C diff growth -2, T cruzi growth-1 125*, T cruzi growth-2 inconclusive, T cruzi growth-3 30, NIH3T3 tox 7 and NIH3T3 tox 2 3.
Screening C[C@H](CO)N1C[C@H](C)[C@H](CN(C)C(=O)CC2CC2)Oc2ncc(C#CC3CC3)cc2C1=O returned C diff growth 3, Pf Dd2 inh -8 and T cruzi growth-1 34.
Screening C[C@@H]1CN([C@@H](C)CO)C(=O)c2cccc(NS(=O)(=O)c3ccc(Cl)cc3)c2O[C@H]1CN(C)C(=O)Nc1ccccc1 returned C diff growth 6, Pf Dd2 inh 17 and T cruzi growth-1 43.
`COCC(=O)N1[C@H](C#N)[C@H](c2ccc(C#CCC3CCCC3)cc2)[C@@H]1CO` gave C diff growth 7, Pf Dd2 inh -38 and T cruzi growth-1 92.
`O=C(C[C@@H]1CC[C@H]2[C@@H](COC[C@H](O)CN2C(=O)Nc2ccc(Cl)c(Cl)c2)O1)NCc1ccccc1` gave Pf Dd2 inh 3 and T cruzi growth-1 94.
`COCC(=O)N1CC(=O)N2[C@H](CO)[C@H](c3ccc(Br)cc3)[C@H]2C1` gave C diff growth -9 and Pf Dd2 inh 15.

Assay outcomes from PubChem BioAssay.
